The source of these data is PubChem BioAssay (NCI).

About 83,000 compounds went through this panel and 20% of them were active in at least one assay; those are over-represented in the sample as a whole.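 Single-concentration screen, 48 h exposure, 96-well plates. Endpoint: percent growth. Below 10 = active.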 Activity calls are given as the source filed them.

The test system of the assay is M14 melanoma. Description: NCI-60 one-dose screen, 48 h (100 = growth as untreated, 0 = no growth, -100 = all killed). To be noted: 10 µM unless noted.
For `C[n+]1c(/C=C/c2ccc(N(CCCl)CCCl)cc2)sc2ccccc21`, the growth was 64.7% (inactive). Turning to `CC[C@H](C)[C@H](NC(=O)C12C3C4C1C1C2C3C41NC(C)=O)C(=O)N(C)[C@H](C[C@@H](OC(C)=O)c1nc(C(=O)N[C@@H](Cc2ccccc2)C[C@H](C)C(=O)OC)cs1)C(C)C` (stereo partly drawn), the growth is 1.02% (active). With `CCCCCN(CCCCC)CC(O)c1cc(Cl)ccc1OC` (stereo not drawn), the growth was 23.1% (inactive). The figure for `C#Cc1ccc2c(c1)C(c1ccccc1)=NCC(=O)N2C` is 18.5% (inactive). The figure for `CCOC(=O)CCN(C)C1=Nc2ccc(Cl)cc2C(c2ccccc2)=[N+]([O-])C1` is 113% (inactive); for `COC(=O)[C@@H](C)C[C@H](Cc1ccccc1)NC(=O)c1csc([C@@H](C[C@H](C(C)C)N(C)C(=O)[C@@H](NC(=O)CN(C)C)C2CC2)OC(C)=O)n1` it is 13% (inactive); for `COc1cc2c(c(OC)c1OC)-c1ccc([O-])c(=O)cc1[C@@H](NC(C)=O)CC2.COc1cc2c(c(OC)c1OC)-c1ccc([O-])c(=O)cc1[C@@H](NC(C)=O)CC2.[Cu+2]` it is 7.83% (active). The figure for `COc1ccc(/C=C\c2cc(OC)c(OC)c(OC)c2)c(NS(=O)(=O)c2ccc(C)cc2)c1O` is 9.2% (active).

Take `C=C(C)[C@@]12OC3(/C=C/C=C/CCCCC)O[C@@H]1[C@@H]1[C@@H]4O[C@]4(CO)[C@@H](O)[C@]4(O)C(=O)C(C)=C[C@H]4[C@@]1(O3)[C@H](C)[C@H]2OC(=O)c1ccccc1`: the growth was 36.3% (inactive).

Take `CC(C)CCC1(CCCl)C(=O)NC(=O)NC1=O`: the growth is 96.7% (inactive).

With `C[C@@]1(CCCCCCCCCc2ccc(O)cc2)C[C@]2(C)OC(=O)C[C@@H]2OO1`, the growth is 99.8% (inactive). Take `COC(=O)[C@@H](C)C[C@H](Cc1ccccc1)NC(=O)c1nc([C@@H](C[C@H](C(C)C)N(C)C(=O)[C@@H](NC(=O)[C@H]2CCCN2C)C(C)C)OC(C)=O)sc1C`: the growth was 1.43% (active). The figure for `CCOP(=O)(NC[C@H]1O[C@](O)(CO)[C@@H](O)[C@@H]1O)OCC` is 93.1% (inactive); for `O=C1CN=C(c2ccc(Cl)cc2)c2sccc2N1` it is 110% (inactive).

Take `COP(=O)(OC)C(O)c1ccc(Cl)cc1` (stereo not drawn): the growth is 96.4% (inactive). The figure for `CNC(=O)Oc1ccc(N(C)C)cc1C(C)C` is 97.2% (inactive).

Regarding `CO[C@H](C(=O)O)[C@@H]1Cc2cc3cc(OC4CC(OC5CC(O)C(O)C(C)O5)C(O)C(C)O4)c(C)c(O)c3c(O)c2C(=O)[C@H]1OC1CC(OC2CC(OC3CC(C)(O)C(O)C(C)O3)C(O)C(C)O2)C(O)C(C)O1` (stereo partly drawn), the growth was -8.35% (active). The figure for `CCOC(=O)N[C@H]1CCc2c(Br)c(OC)c(OC)c(OC)c2-c2ccc(SC)c(=O)cc21` is 0.572% (active).

Consider `Cc1cnc(/C=C/C(=O)O)cc1-c1cc2c(cc1C)C(C)(C)CCC2(C)C`, for which the growth is 77.1% (inactive). For `CC1=C(CNO)C2=C(C)C3(CC3)[C@@](C)(O)C(=O)C2=C1`, the growth was 26.8% (inactive). Consider `CC12CC=CCC1CCC1C2CCC2(C)C(c3ccc(=O)oc3)CCC12O` (stereo not drawn), for which the growth is -28% (active). The same measure for `Fc1c[c-]c(-c2ccccn2)c(F)c1.[CH3-].[Pt+2].c1ccc([PH+](c2ccccc2)c2ccccn2)cc1`: -30.4% (active); for `CN[C@@]1(c2ccccc2Cl)CCCC[C@@H]1NCC1CCCO1` (stereo partly drawn): 101% (inactive). The same measure for `CC(C)=CC1C(C(=O)OCc2cccc(Oc3ccccc3)c2)C1(C)C` (stereo not drawn): 95.3% (inactive); for `CCCCCCCC[n+]1ccc2ccccc2c1`: 42.6% (inactive); for `COC(=O)[C@@H](C)C[C@H](Cc1ccccc1)NC(=O)c1csc([C@@H](C[C@H](C(C)C)N(C)C(=O)C2(NC(=O)[C@H]3CCCCN3C)CC2)OC(C)=O)n1`: 0.0884% (active). The figure for `CC(=O)c1ccc(C(=O)NCC2CCC3(CC2)OOC2(CCCCC2)OO3)cc1` is 90.2% (inactive); for `COC(=O)[C@@H](C[C@H](Cc1ccccc1)NC(=O)c1csc([C@@H](C[C@H](C(C)C)N(C)C(=O)[C@@H](NC(=O)[C@H]2CCCCN2C)C(C)C)OC(C)=O)n1)NC(=O)OCc1ccccc1` it is -41.7% [9.5 µM] (active).
